The values that follow come from PubChem BioAssay (NCATS).

Values without a mark were called inactive. How the calls were made is not given here.
Potency means the concentration at half of the fitted maximal effect.

For this experiment, the system named is HIV-1 nucleocapsid protein NCp7 (binding to TG oligonucleotide). Kind of experiment: HIV Nucleocapsid (AID 346).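 Further: potency is for inhibitors that block NC binding and lower polarization.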 The conditions noted are these: HIV-1 NC / fluorescein-TGTGTGTG probe, fluorescence polarization. A digest of the protocol: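 10 nM TG4xF probe with 100 nM nucleocapsid protein in high-salt Hepes pH 7.5 (250mM NaCl) containing 1uM ZnCl2 and reducing agents. Compound inhibition of binding was read as fluorescein polarization after 1 hr at room temperature.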
As to `O=C(c1cc(C(F)(F)F)cc(C(F)(F)F)c1)N1CCC[C@@]2(CCN(Cc3ccccc3)C2)C1`, the Potency is over 4 µM. Take `O=C(c1ccco1)N1CCC[C@@]2(CCN(c3ccccc3)C2)C1`: the Potency is over 20 µM. Regarding `Cc1noc(C)c1-c1cc(Nc2ccccc2)ncn1`, the Potency was over 20 µM. In the case of `COCCNc1nc(-c2ccccc2OC)nc2ccccc12` it was over 20 µM; in that of `CCNc1ncc2nc(-c3ccc(OC)cc3)c(=O)n(CCOC)c2n1`, over 20 µM. Consider `CCNc1ncc2nc(-c3ccccc3)c(=O)n(Cc3ccc(F)cc3)c2n1`, for which the Potency was over 20 µM. The result for `CN(C)C(=O)c1ccc(-c2cc(NCc3cccs3)ncn2)cc1` reads over 20 µM; that for `O=c1c(-c2ccccc2)nc2cnc(Nc3ccccc3)nc2n1Cc1cccs1`, over 20 µM. In the case of `COCC(=O)N1CCC[C@@]2(CCN(C(=O)Nc3cccc(F)c3)C2)C1` it was over 20 µM; in that of `CC(=O)N1CCC2(CC1)CN(C(=O)Nc1cccc(C#N)c1)C2`, over 20 µM; in that of `CN(C)c1ccc(-c2cc(Nc3ccc(F)cc3)ncn2)cc1`, over 20 µM. On to `O=c1c(-c2ccc(F)cc2)nc2cncnc2n1Cc1ccccc1`, for which the Potency is over 20 µM. In the case of `COCCNc1nc(-c2ccccc2C(F)(F)F)nc2ccccc12` it was over 20 µM. In the case of `CN(C)c1ncc2nc(CCc3ccccc3)c(=O)n(-c3ccccc3)c2n1` it was over 20 µM; in that of `COc1ncc2nc(-c3ccc(Cl)cc3)c(=O)n(C[C@H]3CCCO3)c2n1`, over 20 µM; in that of `O=C(c1cccc(F)c1)N1CCC2(CCN(Cc3ccncc3)CC2)CC1`, over 20 µM. The result for `COc1ccc(-c2nc3cnc(N4CCNCC4)nc3n(Cc3cccs3)c2=O)cc1` reads over 20 µM; that for `COc1ccccc1-c1ccc2ncnc(N(C)Cc3ccco3)c2c1`, over 20 µM. For `COc1ccc(C(=O)N2CCC3(CC2)CCN(C(c2ccccc2)c2ccccc2)CC3)cc1`, the Potency was over 20 µM. In the case of `COc1cccc(Cn2c(=O)c(-c3ccc(Cl)cc3)nc3cnc(N4CCN(C)CC4)nc32)c1` it was over 20 µM; in that of `COC(=O)N1CCC[C@@]2(CCN(Cc3nccs3)C2)C1`, over 20 µM; in that of `c1ccc2c(Nc3ccncc3)nc(-c3ccc4c(c3)OCO4)nc2c1`, over 20 µM. Take `COCCn1c(=O)cnc2cnc(Oc3ccc(OC)cc3)nc21`: the Potency was over 20 µM. The result for `COc1ncc2ncc(=O)n(CCC#N)c2n1` reads over 20 µM. The result for `COc1ccccc1CCn1c(=O)c(-c2ccc(F)cc2)nc2cncnc21` reads over 20 µM. Regarding `COc1ccc2[nH]cc(CCNc3ccnc(-c4c(C)noc4C)n3)c2c1`, the Potency is over 20 µM. The result for `c1cncc(-c2nc(NCc3cccs3)c3ccccc3n2)c1` reads over 20 µM; that for `CN(C)c1ccc(-c2nccc(NCCN3CCOCC3)n2)cc1`, over 20 µM; that for `Cc1ccccc1-c1nc(N(C)C)c2ccccc2n1`, over 20 µM.

With `COc1cccc(Cn2c(=O)cnc3cnc(N4CCOCC4)nc32)c1`, the Potency was over 20 µM. As to `COc1cccc(Cn2c(=O)c(C)nc3cnc(OC)nc32)c1`, the Potency is over 20 µM. The result for `O=C(c1ccncc1)N1CCC2(CC1)CN(c1ccccn1)C2` reads over 20 µM; that for `COc1cccc(Cn2c(=O)c(-c3ccc(F)cc3)nc3cnc(OC)nc32)c1`, over 20 µM. In the case of `Cc1cnc(CNc2ccnc(-c3ccccc3C(F)(F)F)n2)cn1`, the Potency was over 20 µM. In the case of `COCCn1c(=O)c(-c2cn(C)c3ccccc23)nc2cnc(Oc3ccc(OC)cc3)nc21` it was over 20 µM; in that of `CC(=O)NCCNc1nc(-c2ccccc2C)nc2ccccc12`, over 20 µM; in that of `c1ncc(-c2ccoc2)c(NC2CC2)n1`, over 20 µM. In the case of `CC(C)NC(=O)N1CCCC2(CCN(C(=O)c3ccncc3)CC2)C1` it was over 20 µM. The result for `CN(C)c1ccc(-c2cncnc2NCc2cccnc2)cc1` reads over 20 µM; that for `Cc1cnc(CNc2ncnc3ccc(-c4ccccc4C(F)(F)F)cc23)cn1`, over 20 µM.
